Bioassay records deposited in PubChem BioAssay by Sanford-Burnham Center for Chemical Genomics.
CYP2C19 inhib = inhibitors of human CYP2C19; hit rate 21% among 96,000; P33261; AID 778; CYP2C19 Supersomes, luciferin-H EGE luminescence, 30 min; inhibition, % at 5 µM;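 active = CYP2C19 inhibition above a set limit at 5 µM in the primary screen, cut at about 50% in these data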;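 also: plate controls were negative control wells for no effect and 2.5 mM tranylcypromine positive control for full effect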
Target sequence (P33261 whole entry, looked up): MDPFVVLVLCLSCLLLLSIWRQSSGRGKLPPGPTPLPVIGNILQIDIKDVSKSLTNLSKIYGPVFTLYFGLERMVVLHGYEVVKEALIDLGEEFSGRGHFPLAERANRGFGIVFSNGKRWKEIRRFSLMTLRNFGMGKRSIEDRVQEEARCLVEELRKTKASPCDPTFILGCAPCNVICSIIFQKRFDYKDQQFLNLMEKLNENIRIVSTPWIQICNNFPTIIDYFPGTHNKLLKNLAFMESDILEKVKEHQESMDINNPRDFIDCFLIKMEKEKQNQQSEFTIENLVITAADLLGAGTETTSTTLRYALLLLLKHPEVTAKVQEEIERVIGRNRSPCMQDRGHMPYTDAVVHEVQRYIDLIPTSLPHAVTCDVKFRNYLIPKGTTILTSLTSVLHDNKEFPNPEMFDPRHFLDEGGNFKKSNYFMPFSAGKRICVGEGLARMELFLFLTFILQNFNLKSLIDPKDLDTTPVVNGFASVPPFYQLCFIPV
CYP2C9 act = increases human cytochrome P450 2C9 activity; hit rate 1.4% among 96,000; P11712; AID 1024; activation factor at 5 µM; recombinant CYP2C9, luciferin-H conversion, luminescence; active compounds read high; factor 1 = untreated enzyme, 0 = blocked;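 active = activation factor of 2 or more for CYP2C9 at a 5 µM dose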;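 also: 0 = sulfaphenazole-blocked wells and 1 = vehicle-only wells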
CD11b adhes enh = CD11b/CD18-fibrinogen binding enhancement; P05107+P11215; K562 CD11b/CD18 adhesion to fibrinogen, ATPlite luminescence; activation, % at 10 µM; hit rate 0.07% among 93,000;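 active = 10 µM primary screen giving 50% or more activity, confirmed by 40% or more on retest at that dose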
Mac1 fbg inh = blocks human CD11b/CD18 adhesion to fibrinogen; P05107+P11215; K562 CD11b/CD18 adhesion to fibrinogen, ATPlite luminescence; Mn2+ added to activate the integrin; inhibition, % at 10 µM; hit rate 0.54% among 93,000; AID 1497;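 active = primary inhibition of 50% or more at 10 µM, then 40% or more on retest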
CYP2C19 act = increases human CYP2C19 enzyme activity. 96,000 tested, under 10 active. recombinant CYP2C19, luciferin-H EGE luminescence; active compounds read high; 0 = fully inhibited enzyme, 1 = untreated enzyme. P33261. activation factor at 5 µM. AID 1025;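 active = activation factor of at least 2 at 5 µM in the primary screen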;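 also: 0 = wells with 2.5 mM tranylcypromine and 1 = vehicle-only wells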
CYP2C9 inh = inhibitors of human CYP2C9. CYP2C9 Supersomes, luciferin-H conversion, luminescence. P11712. inhibition, % at 5 µM. hit rate 20% among 96,000. AID 777;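 active = blocking of liver enzyme CYP2C9 beyond about 50% at 5 µM, limit read from the data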
Starred values were filed as active, the others as inactive; nt = no result given. An excerpt weighted towards active compounds, which were near 28% of everything screened.

SMILES	CYP2C19 inhib	CYP2C9 act	CD11b adhes enh	Mac1 fbg inh	CYP2C19 act	CYP2C9 inh
COC(=O)c1ccccc1Sc1c(/C=N/OC(=O)c2ccccc2)c(C(F)(F)F)nn1C	39.1	0.1	-5.3	-10.8	0.6	91.0*
NC(=O)c1sc2cc(C(F)(F)F)cnc2c1-c1cccs1	19.9	0.8	-1.2	-28.2	0.8	24.0
CCOC(=O)c1cc(C#N)c(SCc2cccc3ccccc23)nc1C	0.4	1.1	12.2	11.1	1	-7.8
FC(F)(F)c1cc(C(F)(F)F)c2ccc(N3CCN(c4ccc(Cl)cc4)CC3)nc2n1	15.2	0.7	nt	nt	0.8	27.7
CS(=O)(=O)N(CC(=O)Nc1ccc(CC#N)cc1)c1ccc(C23CC4CC(CC(C4)C2)C3)cc1	11.1	0.4	-1.5	-7.8	0.9	59.0*
CC(C)N(Cc1nc(-c2ccc(Cl)cc2)no1)C(=O)CN(C)S(=O)(=O)c1ccc(Cl)cc1	62.2*	0.1	-1.7	26.0	0.4	88.8*
COc1ccc(OC)c(N(CC(=O)N2CCc3ccccc3C2)S(C)(=O)=O)c1	23.8	1	nt	nt	0.8	4.3
Cc1ccccc1CNC(=O)c1ccccc1	57.4*	0.9	0.1	23.4	0.4	10.7
COc1ccc(CC(=O)OCC(=O)Nc2ncc(Cl)cc2Cl)cc1	63.7*	0.5	-0.6	-2.1	0.4	52.8*
C[N+](C)(C)CCCC(=O)c1ccc2c(c1)OCO2	8.8	0.9	-6.0	2.7	0.9	6.6
Cc1cccc(-n2ncc(C#N)c2N)c1	-10.2	1.2	-5.2	-15.0	1.1	-19.2
CCOC(=O)c1sc(NC(=O)c2cc3c(C)nn(-c4ccccc4)c3s2)nc1C	-3.5	1	-4.7	-5.1	1	4.2
O=c1ccc2cc3c([nH]c4ccc(Br)cc43)oc-2c1O	7.9	1	4.3	-23.6	0.9	-0.9
CCC(C)[C@H](NC(=O)Nc1ccc2c(c1)OCCO2)C(=O)O (some centres not stated)	-9.6	1	-5.4	14.9	1.1	1.8
CCCCn1nnnc1NCc1ccc(N(CC)CC)cc1	74.3*	0.5	-1.1	-3.6	0.3	49.9
O=C(Cn1ncnn1)OCc1ccccc1Cl	5.1	1.2	-3.2	-23.9	0.9	-17.6
CCc1ccc(C(C)NC(=O)c2ccc(F)cc2)cc1 (configuration not stated)	55.2*	0.5	2.7	-2.4	0.4	51.3*
Cc1ccc(CCNC(=O)Cn2cccc2)cc1	76.5*	0.8	nt	nt	0.2	22.5
COC(=O)C(CC(C)C)Oc1ccc2c(C)cc(=O)oc2c1 (configuration not stated)	19.8	0.4	15.2	-13.1	0.8	64.7*
COc1cccc(NC(=O)c2ccccc2-c2nc(-c3cccc(C)c3)no2)c1	36.1	0.4	-3.0	-2.9	0.6	61.1*
Cc1onc(-c2ccccc2)c1C(=O)N1CCN(C/C=C/c2ccccc2)CC1	4.7	0.9	-0.3	-2.9	1	13.5
CCn1cc(SCC(=O)N2CCOCC2)c2ccccc21	59.1*	1	1.8	6.0	0.4	0.0
Cc1ccc(NC(=O)CCC(=O)OCC(=O)c2ccc(Oc3ccc([N+](=O)[O-])cc3)cc2)c(C)c1	8.7	1.2	-2.5	15.7	0.9	-16.0
Cc1nc(=O)cc(-c2ccccc2)n1-c1ccccc1	-2.8	1.1	1.8	-1.7	1	-11.1
COC(=O)c1[nH]c2cccc(OC)c2c1NC(=O)C(C)N1CCC(C)CC1 (configuration not stated)	18.3	2.3*	-1.0	-8.8	0.8	-125.4
SMILES	CYP2C19 inhib	CYP2C9 act	CD11b adhes enh	Mac1 fbg inh	CYP2C19 act	CYP2C9 inh
COc1cc(NC(=O)C2CCCN2C(=O)OCc2ccccc2)cc(OC)c1 (configuration not stated)	32.1	0.9	1.4	-11.5	0.7	13.5
COc1ccc(CCNC(=O)CN2CCCc3ccccc32)cc1OC	74.3*	0.4	nt	nt	0.3	59.3*
Cc1nnc(SCC(=O)NCc2cccs2)n1-c1ccccc1	46.8	0.7	-2.9	-24.0	0.5	25.7
CC(=O)NC(Cc1c[nH]c2ccccc12)C(=O)N1CCc2ccccc2C1 (configuration not stated)	75.4*	0.5	-0.6	-9.4	0.2	46.9
Cc1csc(NC(=O)c2cccc(Cn3nc(C)c(Br)c3C)c2)n1	93.4*	0.1	-11.1	39.8	0.1	90.0*
Cc1ccc2[nH]c(=O)c(CN(Cc3cccnc3)C(=O)c3ccncc3)cc2c1	90.7*	0.2	-0.9	-9.9	0.1	80.0*
CC1(CC(=O)O)SC(=O)NC1=O (configuration not stated)	-14.9	1.4	nt	nt	1.1	-35.7
CCS(=O)(=O)c1ccc(S(=O)(=O)CC)s1	-6.2	1	-0.1	-47.3	1.1	-2.7
c1ccc2[nH]c(CN3CCN(c4ncnc5c4oc4ccccc45)CC3)nc2c1	38.3	0.4	-1.0	-7.4	0.6	55.0*
Cc1ccc(C(=O)C(OC(=O)COc2ccccc2C)c2ccccc2)cc1 (configuration not stated)	49.3	0.6	1.1	-8.0	0.5	39.4
CC(C)[C@H](NC(=O)OCc1ccccc1)C(=O)OCC(=O)NC1CCCCC1	77.9*	0.2	4.7	-52.7	0.2	81.0*
COc1ccc(Sc2ccc(NC(=O)c3ccccc3Cl)cc2C#N)cc1	15.8	1.1	nt	nt	0.8	-10.7
CCCCn1c(=O)c(Cc2ccccc2)c(O)c2ccccc21	49.3	0.7	-2.2	-16.3	0.5	32.9
CC(C)(CS(=O)(=O)[O-])NC(=O)CC[N+](C)(C)CCO	-12.9	1.1	1.9	-1.1	1.1	-7.9
CCC(c1nnnn1Cc1cccs1)N1CCN(c2nc3ccccc3s2)CC1 (configuration not stated)	41.0	0.6	2.7	12.2	0.6	42.2
CCN(C(=O)CCc1nc(-c2ccc(OC)cc2)no1)c1cc(OC)ccc1OC	59.2*	0.3	1.2	17.5	0.4	74.9*
Cc1occc1-c1nnc(SCC(=O)NCc2cccs2)n1-c1ccc(F)cc1	42.6	0.4	0.4	7.7	0.6	63.0*
CN(Cc1ccccc1)Cc1nc2c(c(=O)n(C)c(=O)n2C)n1Cc1ccccc1Cl	25.5	0.2	-2.2	-12.3	0.7	81.2*
COc1cc(NC(=O)CSc2nc(C)cs2)cc(OC)c1	95.8*	0.5	nt	nt	0	52.5*
CCn1c(=N)n(CC(=O)C23CC4CC(CC(C4)C2)C3)c2ccccc21	9.4	1	-0.8	-18.1	0.9	0.4
Cc1ccc(-n2c(CNc3ccc(F)cc3)nnc2SCC(N)=O)cc1	10.2	0.9	-1.2	-8.5	0.9	14.8
